Among the data in the supplement of paper PMC10849652 are log2 fold change values, retold here.

About 7,900 targets were measured; listed, in parts, are those with a hit and a random draw of the rest. About 0.6% of all pairs of compound and target were hits. A number with no mark means an inactive call.

Assay in all cases: log2 fold change, soluble protein after heating vs DMSO (PISA); higher = thermal stabilisation; K562 cells, 10 uM, 30 min; active = over 0.2 and 3.5 SD of the protein, either way, in both replicates (recomputed)
Compound in one assay: CN1CCN(CCOc2cc(OC3CCOCC3)c3c(Nc4c(Cl)ccc5c4OCO5)ncnc3c2)CC1 [saracatinib]
The method in brief:
(§1)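 Quantification of soluble protein used TMTpro 16plex LC-MS/MS, with channel sums equalised. Samples were the supernatant after 21,000xg for 90 min of pooled aliquots from K562 cells (2×10^6 cells/mL) treated with 10 μM compound for 30 min, heated for 3 min over 48°C-58°C, and extracted in PBS with 0.5% NP-40 at 4°C. Values, from duplicates, describe thermal stability against control samples on a log2 fold-change scale.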

Compound in another assay: CN1CCN(c2nc(C3=C(c4c[nH]c5ccccc45)C(=O)NC3=O)c3ccccc3n2)CC1 [sotrastaurin]
The method in brief:
as §1

Compound in a further assay: CN1CC[C@H](c2c(O)cc(O)c3c(=O)cc(-c4ccccc4Cl)oc23)[C@H](O)C1 [alvocidib]
Put shortly:
as §1

Compound in a further assay: CN1CCc2c(c3ccccc3n2Cc2ccc(C(=O)NO)cc2)C1 [Tubastatin A]
The method in brief:
as §1

Compound in assay [1]: CNC(=O)C1=CC=CC=C1NC2=NC(=NC=C2Cl)NC3=C(C=C(C=C3)N4CCOCC4)OC
The method in brief: as §1

Compound in assay [2]: CNc1nc(-c2ccc3c(N)n[nH]c3c2)cc(N2C[C@@H](C(=O)NC3CCCCC3)CC[C@H]2C)n1
Put shortly: as §1

Compound in the next assay: CON(C)C(=O)N1N=C(c2cc(F)ccc2F)S[C@@]1(CCCN)c1ccccc1 [filanesib]
The method in brief:
as §1

Compound in the next assay: CO[C@H]1C[C@@H]2CC[C@@H](C)[C@@](O)(O2)C(=O)C(=O)N2CCCC[C@H]2C(=O)O[C@H]([C@H](C)C[C@@H]2CC[C@H](n3cnnn3)[C@H](OC)C2)CC(=O)[C@H](C)/C=C(\C)[C@@H](O)[C@@H](OC)C(=O)[C@H](C)C[C@H](C)/C=C/C=C/C=C/1C [zotarolimus]
The method in brief: as §1

Compound in the next assay: COc1cc(C(=O)O)ccc1NC(=O)[C@@H]1N[C@@H](CC(C)(C)C)[C@](C#N)(c2ccc(Cl)cc2F)[C@H]1c1cccc(Cl)c1F [idasanutlin]
Put shortly: as §1

Compound in the next assay: COc1cc(Nc2ncc3c(n2)-c2ccc(Cl)cc2C(c2c(F)cccc2OC)=NC3)ccc1C(=O)O [alisertib]
Put shortly:
as §1

Compound in assay [3]: COc1cc2nc(-c3cc(F)ccc3O)nc(N[C@@H]3CNC[C@H]3C(C)(C)O)c2cc1OC
Put shortly:
as §1

Compound in a further assay: COc1cc2ncnc(Nc3ccc(F)c(Cl)c3)c2cc1OCCCN1CCOCC1 [gefitinib]
Put shortly: as §1

Compound in assay [4]: COc1cccc2cc(-c3nc([C@H]4CC[C@H](C(=O)O)CC4)n4ncnc(N)c34)[nH]c12
Put shortly:
as §1

Compound in the next assay: CS(=O)(=O)CCNCc1ccc(-c2ccc3ncnc(Nc4ccc(OCc5cccc(F)c5)c(Cl)c4)c3c2)o1 [lapatinib]
Put shortly: as §1

Compound in the next assay: CS(=O)(=O)N1CCN(Cc2cc3nc(-c4cccc5[nH]ncc45)nc(N4CCOCC4)c3s2)CC1 [pictilisib]
Put shortly:
as §1

Compound in another assay: CNC(=O)c1ccc(Nc2ncc(C(F)(F)F)c(NCc3nccnc3N(C)S(C)(=O)=O)n2)cc1 [defactinib]
Put shortly:
as §1

Compound in another assay: CNCc1ccc(-c2[nH]c3cc(F)cc4c3c2CCNC4=O)cc1 [rucaparib]
The method in brief:
as §1

Compound in another assay: COC(=O)N[C@@H](C)CNc1nccc(-c2cn(C(C)C)nc2-c2cc(Cl)cc(NS(C)(=O)=O)c2F)n1 [encorafenib]
The method in brief: as §1

Compound in assay [5]: COC(=O)[C@H](CCSC)NC(=O)C1=C(C=C(C=C1)NC[C@H](CS)N)C2=CC=CC=C2
The method in brief: as §1

Compound in assay [6]: COC1=CC=C(C=C1)CN2C=CC3=C2C=C(C=C3)C(=O)NO
The method in brief:
as §1

Sequence of UniProt Q5VWP2 (Q5VWP2 whole entry, looked up): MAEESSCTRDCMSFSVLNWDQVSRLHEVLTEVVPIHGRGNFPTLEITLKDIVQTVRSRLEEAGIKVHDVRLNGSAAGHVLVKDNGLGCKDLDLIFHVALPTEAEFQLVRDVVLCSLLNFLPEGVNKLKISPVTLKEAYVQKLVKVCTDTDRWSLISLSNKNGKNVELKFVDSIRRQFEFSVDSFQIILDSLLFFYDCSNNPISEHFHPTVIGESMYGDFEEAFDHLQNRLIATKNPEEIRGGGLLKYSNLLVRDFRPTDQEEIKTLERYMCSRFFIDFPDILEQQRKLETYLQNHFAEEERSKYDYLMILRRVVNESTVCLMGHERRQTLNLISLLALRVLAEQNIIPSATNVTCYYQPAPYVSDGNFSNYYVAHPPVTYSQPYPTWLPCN
Sequence of UniProt Q8IWA5 (Q8IWA5 whole entry, looked up): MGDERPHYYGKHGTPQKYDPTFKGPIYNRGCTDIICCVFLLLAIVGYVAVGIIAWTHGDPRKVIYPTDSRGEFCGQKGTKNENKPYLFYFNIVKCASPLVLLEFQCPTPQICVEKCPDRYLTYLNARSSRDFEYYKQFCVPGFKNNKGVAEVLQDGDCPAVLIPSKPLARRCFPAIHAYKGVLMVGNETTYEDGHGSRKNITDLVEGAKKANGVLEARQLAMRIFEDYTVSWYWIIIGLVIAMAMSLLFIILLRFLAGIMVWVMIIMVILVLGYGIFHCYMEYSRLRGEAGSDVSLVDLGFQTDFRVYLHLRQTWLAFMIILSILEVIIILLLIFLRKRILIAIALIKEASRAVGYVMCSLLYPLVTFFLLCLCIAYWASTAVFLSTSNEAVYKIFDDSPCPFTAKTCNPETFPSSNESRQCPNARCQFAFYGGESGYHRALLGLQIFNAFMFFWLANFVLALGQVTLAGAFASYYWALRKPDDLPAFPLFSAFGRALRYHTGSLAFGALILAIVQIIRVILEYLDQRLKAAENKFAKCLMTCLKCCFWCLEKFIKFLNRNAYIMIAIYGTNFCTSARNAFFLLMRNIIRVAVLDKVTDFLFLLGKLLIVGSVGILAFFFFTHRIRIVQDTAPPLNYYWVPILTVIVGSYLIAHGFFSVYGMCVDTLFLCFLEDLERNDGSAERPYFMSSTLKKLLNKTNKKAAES
Sequence of UniProt Q14849 (Q14849 whole entry, looked up): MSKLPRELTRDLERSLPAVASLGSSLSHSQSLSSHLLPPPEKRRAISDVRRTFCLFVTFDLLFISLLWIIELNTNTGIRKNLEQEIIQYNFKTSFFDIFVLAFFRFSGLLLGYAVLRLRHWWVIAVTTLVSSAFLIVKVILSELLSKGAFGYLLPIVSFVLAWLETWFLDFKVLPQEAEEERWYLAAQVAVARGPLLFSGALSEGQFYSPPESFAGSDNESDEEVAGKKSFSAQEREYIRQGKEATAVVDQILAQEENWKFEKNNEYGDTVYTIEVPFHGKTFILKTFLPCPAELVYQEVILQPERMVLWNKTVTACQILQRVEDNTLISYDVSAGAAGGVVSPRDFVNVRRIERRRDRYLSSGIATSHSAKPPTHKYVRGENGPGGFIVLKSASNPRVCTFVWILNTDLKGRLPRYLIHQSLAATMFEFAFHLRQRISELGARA
Sequence of UniProt Q9NRS6 (Q9NRS6 whole entry, looked up): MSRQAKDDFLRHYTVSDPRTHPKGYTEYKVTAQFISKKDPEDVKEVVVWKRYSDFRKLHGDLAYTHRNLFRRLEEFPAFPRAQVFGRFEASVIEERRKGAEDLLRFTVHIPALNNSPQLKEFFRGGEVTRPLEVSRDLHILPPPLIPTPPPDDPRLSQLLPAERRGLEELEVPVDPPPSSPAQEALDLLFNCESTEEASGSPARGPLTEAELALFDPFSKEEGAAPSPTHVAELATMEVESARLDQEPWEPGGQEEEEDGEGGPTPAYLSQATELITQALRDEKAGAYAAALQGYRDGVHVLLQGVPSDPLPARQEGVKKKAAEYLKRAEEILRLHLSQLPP
Sequence of UniProt Q96JI7 (Q96JI7 whole entry, looked up): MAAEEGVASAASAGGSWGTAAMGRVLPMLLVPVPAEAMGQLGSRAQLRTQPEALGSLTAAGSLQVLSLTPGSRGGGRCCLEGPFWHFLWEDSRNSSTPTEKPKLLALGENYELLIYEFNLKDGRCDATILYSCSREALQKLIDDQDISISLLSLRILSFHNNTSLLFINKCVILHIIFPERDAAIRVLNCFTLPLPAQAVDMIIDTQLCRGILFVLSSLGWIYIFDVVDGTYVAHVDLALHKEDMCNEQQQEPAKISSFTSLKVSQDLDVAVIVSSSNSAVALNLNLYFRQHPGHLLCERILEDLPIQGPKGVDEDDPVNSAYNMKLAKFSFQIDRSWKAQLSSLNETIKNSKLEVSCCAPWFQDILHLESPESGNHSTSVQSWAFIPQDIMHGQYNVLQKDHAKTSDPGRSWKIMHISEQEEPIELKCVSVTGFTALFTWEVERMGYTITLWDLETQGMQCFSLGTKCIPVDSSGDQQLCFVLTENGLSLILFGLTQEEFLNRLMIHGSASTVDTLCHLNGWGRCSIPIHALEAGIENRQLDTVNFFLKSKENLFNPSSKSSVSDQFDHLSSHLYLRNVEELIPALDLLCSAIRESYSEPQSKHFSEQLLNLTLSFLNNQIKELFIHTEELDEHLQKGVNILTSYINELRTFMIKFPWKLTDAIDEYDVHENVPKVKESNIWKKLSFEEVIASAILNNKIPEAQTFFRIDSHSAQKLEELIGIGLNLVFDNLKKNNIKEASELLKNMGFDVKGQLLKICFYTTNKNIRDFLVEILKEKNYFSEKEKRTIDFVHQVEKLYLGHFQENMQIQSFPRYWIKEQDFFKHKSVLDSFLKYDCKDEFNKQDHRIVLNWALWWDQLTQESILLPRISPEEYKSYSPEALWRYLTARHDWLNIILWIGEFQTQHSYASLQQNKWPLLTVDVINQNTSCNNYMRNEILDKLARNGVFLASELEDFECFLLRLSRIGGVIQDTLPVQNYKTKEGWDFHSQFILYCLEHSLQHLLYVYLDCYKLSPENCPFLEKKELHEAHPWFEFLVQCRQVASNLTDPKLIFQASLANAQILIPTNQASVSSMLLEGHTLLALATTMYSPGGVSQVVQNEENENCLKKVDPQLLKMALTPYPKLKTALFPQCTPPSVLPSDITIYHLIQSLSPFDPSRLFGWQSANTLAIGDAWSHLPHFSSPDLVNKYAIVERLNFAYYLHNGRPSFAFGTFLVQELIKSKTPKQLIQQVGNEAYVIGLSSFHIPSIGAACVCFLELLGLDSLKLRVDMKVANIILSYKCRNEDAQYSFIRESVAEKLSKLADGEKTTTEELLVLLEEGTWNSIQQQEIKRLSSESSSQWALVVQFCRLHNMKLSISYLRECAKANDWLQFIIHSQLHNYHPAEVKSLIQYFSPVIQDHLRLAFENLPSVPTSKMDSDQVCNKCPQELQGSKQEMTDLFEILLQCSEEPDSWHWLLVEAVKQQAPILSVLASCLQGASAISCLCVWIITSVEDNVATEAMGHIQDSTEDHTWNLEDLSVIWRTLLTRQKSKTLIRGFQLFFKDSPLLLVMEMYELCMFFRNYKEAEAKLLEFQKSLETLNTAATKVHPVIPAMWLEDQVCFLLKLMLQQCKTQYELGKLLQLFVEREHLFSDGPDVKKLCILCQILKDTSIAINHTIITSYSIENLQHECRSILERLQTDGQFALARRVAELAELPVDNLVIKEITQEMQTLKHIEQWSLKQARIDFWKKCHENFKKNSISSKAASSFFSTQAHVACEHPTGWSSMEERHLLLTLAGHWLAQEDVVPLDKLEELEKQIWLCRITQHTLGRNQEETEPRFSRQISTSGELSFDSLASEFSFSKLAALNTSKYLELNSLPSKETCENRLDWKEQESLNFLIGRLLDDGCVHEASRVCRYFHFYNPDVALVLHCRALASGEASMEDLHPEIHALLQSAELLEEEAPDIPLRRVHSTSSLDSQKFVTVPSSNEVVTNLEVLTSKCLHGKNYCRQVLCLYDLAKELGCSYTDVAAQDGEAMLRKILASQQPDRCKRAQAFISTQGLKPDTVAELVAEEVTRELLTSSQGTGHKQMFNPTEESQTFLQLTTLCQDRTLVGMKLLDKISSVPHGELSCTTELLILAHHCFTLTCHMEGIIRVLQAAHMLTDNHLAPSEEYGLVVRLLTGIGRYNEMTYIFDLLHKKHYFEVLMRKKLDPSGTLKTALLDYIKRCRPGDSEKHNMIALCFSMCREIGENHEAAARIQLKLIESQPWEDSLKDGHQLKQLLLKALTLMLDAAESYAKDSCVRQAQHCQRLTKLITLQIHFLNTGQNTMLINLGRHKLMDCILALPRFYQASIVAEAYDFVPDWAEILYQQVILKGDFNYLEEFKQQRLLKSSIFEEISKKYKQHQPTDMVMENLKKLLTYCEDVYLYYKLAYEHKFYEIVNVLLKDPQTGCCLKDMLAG
Sequence of UniProt O15400 (O15400 whole entry, looked up): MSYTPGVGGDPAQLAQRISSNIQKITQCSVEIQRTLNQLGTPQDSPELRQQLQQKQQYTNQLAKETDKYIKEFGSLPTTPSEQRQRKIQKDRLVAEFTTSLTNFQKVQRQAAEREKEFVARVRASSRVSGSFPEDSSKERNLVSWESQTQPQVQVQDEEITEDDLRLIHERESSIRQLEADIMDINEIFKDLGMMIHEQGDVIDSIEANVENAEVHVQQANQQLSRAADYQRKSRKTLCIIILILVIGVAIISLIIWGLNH

For TAF6L (UniProt Q9Y6J9), the log2 fold change with saracatinib was 0.148; with sotrastaurin, -0.2; with alvocidib, -0.055; in the assay with Tubastatin A it was -0.012; in assay [1], -0.044; in assay [2], 0.035. Besides, the log2 fold change in the assay with filanesib was 0.177; with zotarolimus, 0.049; in the assay with idasanutlin it was 0.001; with alisertib, -0.13; in [3], 0.166; with gefitinib, 0.054. Also, the log2 fold change is 0.038 in [4], -0.133 with lapatinib and 0.166 with pictilisib.
TENT5C (UniProt Q5VWP2): the log2 fold change with saracatinib was -0.127; with sotrastaurin, 0.035; with alvocidib, 0.115; with Tubastatin A, 0.004; in assay [1], -0.133; with defactinib it was 0.071. The log2 fold change with rucaparib was 0.171; in [2], -0.071; with encorafenib, 0.094; in assay [5], -0.011; in assay [6] it was -0.133; in the assay with filanesib, 0.049. Besides, the log2 fold change is -0.56 (active) in the assay with zotarolimus; 0 with alisertib; 0.075 in assay [3]; 0.002 with gefitinib; -0.021 in [4]; -0.092 with lapatinib. Moreover, in the assay with pictilisib, the log2 fold change was 0.168.
In the case of SLC27A1 (UniProt Q6PCB7), the log2 fold change with saracatinib was -0.007; with sotrastaurin, 0.013; in the assay with alvocidib, -0.203; with Tubastatin A, -0.252; in assay [1], -0.011; with defactinib it was 0.064. Besides, the log2 fold change in assay [2] was 0.146; in assay [5], -0.183; in [6], -0.263; with filanesib, 0.118; with zotarolimus it was 0.064; with idasanutlin, -0.038. Besides, the log2 fold change with alisertib is 0.004; in [3] it was 0.069; with gefitinib, 0.016; in assay [4] it was -0.031; in the assay with lapatinib it was 0.014.
In the case of STARD3 (UniProt Q14849), the log2 fold change was -0.043 in the assay with saracatinib; -0.028 with sotrastaurin; 0.035 in the assay with alvocidib; 0.013 with Tubastatin A; -0.02 in assay [1]; -0.035 in the assay with defactinib. Also, the log2 fold change in assay [2] is 0.028; in assay [5] it was -0.014; in [6], 0; in the assay with filanesib, -0.147; with zotarolimus, -0.004; in the assay with idasanutlin, 0.109. The log2 fold change in the assay with alisertib was 0.018; in assay [3], 0.038; with gefitinib it was 0.075; in assay [4], 0.035; in the assay with lapatinib, 0.043; with pictilisib, -0.047.
As to SNX15 (UniProt Q9NRS6), the log2 fold change is -0.039 with saracatinib; -0.048 with sotrastaurin; 0.133 in the assay with alvocidib; 0.045 with Tubastatin A; -0.177 in the assay with defactinib; -0.063 in the assay with rucaparib. The log2 fold change is -0.043 in assay [2]; 0.098 in the assay with encorafenib; 0.025 in [5]; -0.166 in assay [6]; 0.151 in the assay with filanesib; -0.034 with zotarolimus. The log2 fold change in the assay with idasanutlin is 0.108; with alisertib, -0.027; in assay [3] it was 0.019; in the assay with gefitinib it was 0.126; in assay [4] it was 0.032; in the assay with lapatinib it was -0.139. The log2 fold change with pictilisib was 0.018.
In the case of SLC44A2 isoform 2 (UniProt Q8IWA5), the log2 fold change with saracatinib is 0.104; with sotrastaurin it was 0.056; in the assay with alvocidib it was -0.051; with Tubastatin A, -0.053; in assay [1] it was -0.055; in the assay with defactinib, -0.137. Moreover, the log2 fold change in the assay with rucaparib was -0.044; in [2] it was 0.043; in the assay with encorafenib, -0.125; in [5], 0.02; in assay [6] it was 0.018; with filanesib, 0.048. Further, the log2 fold change was -0.028 with zotarolimus; 0.026 with idasanutlin; -0.118 in the assay with alisertib; 0.002 with gefitinib; 0.057 in assay [4]; 0.13 in the assay with pictilisib.
Take STX7 (UniProt O15400): the log2 fold change in the assay with saracatinib was 0.063; in the assay with sotrastaurin, 0.026; with alvocidib it was -0.001; in the assay with Tubastatin A, -0.036; in [1] it was 0.013; with defactinib, -0.033. Also, the log2 fold change with rucaparib was 0.028; in assay [2], -0.014; with encorafenib it was -0.039; in assay [5] it was -0.02; in assay [6] it was 0.065; with filanesib it was -0.071. The log2 fold change is 0.027 with zotarolimus; -0.023 with idasanutlin; -0.048 with alisertib; 0.013 in assay [3]; -0.01 with gefitinib; 0.045 in assay [4]. The figures for the log2 fold change with lapatinib and with pictilisib were -0.002 and -0.118, respectively.
As to SPG11 (UniProt Q96JI7), the log2 fold change with saracatinib was -0.281; in the assay with sotrastaurin it was 0.055; with alvocidib, 0.28; in the assay with Tubastatin A, 0.012; in assay [1], -0.156; with defactinib it was 0.151. For the same target, the log2 fold change is 0.046 with rucaparib; 0.119 in [2]; -0.094 with encorafenib; 0.069 in assay [5]; -0.232 in [6]; 0.158 with filanesib. Besides, the log2 fold change in the assay with zotarolimus was -0.415; in the assay with idasanutlin, -0.118; with alisertib, 0.388; in assay [3], 0.14; in the assay with gefitinib, -0.032; in assay [4] it was 0.331. The log2 fold change is -0.167 with lapatinib and 0.401 with pictilisib.
